Measurements taken from PubChem BioAssay (NCI).
Compounds without any hit were thinned out: in the full panel of roughly 79,000, 15% have a hit. Rule as the data show it: active = growth inhibition above about 70%; inactive = the rest.

Experiments:
[1] = NCI Yeast Anticancer Drug Screen. Data for the rad50 strain (AID 155);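 also: 0% = growth of vehicle-only cultures of the same strain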; conditions: S. cerevisiae rad50 strain growth inhibition; at 50.0 µM; hits give high values
Procedure, shortened: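 Growth of the mutant yeast was measured after compound exposure and referenced to vehicle-treated cultures.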

[2] = NCI Yeast Anticancer Drug Screen. Data for the mec2-1 strain (AID 157); conditions: S. cerevisiae mec2-1 strain, at 50.0 µM, hits give high values
Procedure, shortened: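 Compounds were applied to mec2-1 yeast cells. Their growth was then compared with that of vehicle-treated cultures to give growth inhibition.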

[3] = NCI Yeast Anticancer Drug Screen. Data for the sgs1 mgt1 strain (AID 161);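 also: 0% = growth of cultures given vehicle only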; conditions: S. cerevisiae sgs1 mgt1 strain, at 50.0 µM, hits give high values
Procedure, shortened: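 Yeast cells carrying a defined DNA-repair defect were exposed to test compounds. Growth inhibition was measured relative to vehicle-treated controls.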

[4] = NCI Yeast Anticancer Drug Screen. Data for the cln2 rad14 strain (AID 165);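 also: 0% = growth equal to vehicle treated cultures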; conditions: S. cerevisiae cln2 rad14 strain, at 50.0 µM, hits give high values
Procedure, shortened: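 Strain: cln2 rad14 yeast, altered in cell cycle control and DNA damage repair. Read-out: growth inhibition vs vehicle.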

[5] = NCI Yeast Anticancer Drug Screen. Data for the bub3 strain (AID 167); conditions: S. cerevisiae bub3 mutant strain, at 50.0 µM, hits give high values
Procedure, shortened: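 Whole-cell yeast assay. The mutant strain was incubated with compounds, and growth inhibition was determined by comparison with vehicle-treated cells.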

[6] = NCI Yeast Anticancer Drug Screen. Data for the mlh1 rad18 strain (AID 175); conditions: S. cerevisiae mlh1 rad18 strain growth inhibition; at 50.0 µM; hits give high values
Procedure, shortened: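 A repair-deficient yeast strain is exposed to test compound, and growth is scored relative to vehicle-treated controls.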

Measured: growth inhibition

Cc1ccc(S(=O)(=O)N2CCN(C=S)CC2)cc1
inactive: [1] 22.4% | [2] -30.8% | [3] 14.2% | [4] 3.9% | [5] 23.2% | [6] 26.9%

CC(=O)Nc1ccc(/C=C2\SC(=S)N(/C=C3/C(=O)N(c4ccccc4)N=C3C)C2=O)cc1
inactive: [1] 12.6% | [2] -3% | [3] 4% | [4] 7% | [5] -2.85% | [6] 7%

Cc1ccc(S(=O)(=O)c2ccc(C)cc2C(=O)O)cc1
inactive: [1] -8.6% | [2] -19.3% | [3] -1.4% | [4] -9.8% | [5] -30.2% | [6] -22.4%

CCN(CC)CCOc1ccccc1C(C)C
inactive: [1] 14.6% | [2] 7.5% | [3] 17.1% | [4] 19.5% | [5] 4% | [6] 25.1%

COC(=O)c1cccc2ccc3cccc(C=O)c3c12
inactive: [1] -29.4% | [2] 6.6% | [3] -5.9% | [4] -30.8% | [5] 12.2% | [6] -14.5%

CCCC1OCC(CC)([N+](=O)[O-])CO1 (stereo unspecified)
inactive: [1] 19.6% | [2] 15.7% | [3] 18.1% | [4] 9.3% | [5] -0.85% | [6] -5.7%

CCOC(=O)CCNc1nc(N)nc(C)c1NC=O
inactive: [1] -11.9% | [2] 5.55% | [3] -16.5% | [4] 9.7% | [5] 5.9% | [6] 16.9%

CC(=O)Nc1cccc(S(=O)(=O)c2cccc(NC(C)=O)c2)c1
inactive: [1] -9.8% | [2] -10.1% | [3] -7.55% | [4] -66.5% | [5] 8.1% | [6] -10.3%

OCc1ccccc1C(c1ccc(O)cc1)c1ccc(O)cc1
inactive: [1] 26.3% | [2] -7.9% | [3] 28.9% | [4] 18% | [5] 12.7% | [6] 5.15%

c1ccc(Sc2cc(Sc3ccccc3)c3cccccc2-3)cc1
inactive: [1] 17.9% | [2] -21.9% | [3] -27.4% | [4] -6.05% | [5] 5.25% | [6] 3.2%

CCCCCCCC(=O)NNCc1ccccc1
inactive: [1] -16.1% | [2] 33.2% | [3] 15.6% | [4] 3.35% | [5] 15.9% | [6] 6.9%

CNC(=O)Nc1ccnc(=O)[nH]1
inactive: [1] -10.6% | [2] -1.85% | [3] -6.15% | [4] -28.3% | [5] -9.55% | [6] -8.8%

CC(/C=N/N(C)C1=NCCCCN1)=N/N(C)C1=NCCCCN1
inactive: [1] 23.9% | [2] 12.7% | [3] 18.5% | [4] -21.6% | [5] -2.5% | [6] 29.4%

CN(C)CC(CN(C)C)C(=O)c1ccccc1
inactive: [1] 8.6% | [2] 19.6% | [3] 16.3% | [4] -1% | [5] -24.1% | [6] -4.05%

CC(C)CC(N)C(=O)OCN1C(=O)C2C3C=CC(C2C1=O)C1C2C(=O)N(COC(=O)C(N)CC(C)C)C(=O)C2C31 (stereo unspecified)
inactive: [1] 16.1% | [2] 15.6% | [3] 5.05% | [4] 36.5% | [5] -0.05% | [6] 9.7%

O=C1C=CC(=O)c2c(Cl)ccc(O)c21
inactive: [1] -16.9% | [2] -30.6% | [3] -20.4% | [4] 10.1% | [5] -20.2% | [6] -8.7%

CC1=C/C(=N/Nc2ccc([N+](=O)[O-])cc2[N+](=O)[O-])CC(C)(C)C1
inactive: [1] -21.3% | [2] -27.2% | [3] 18.4% | [4] -41% | [5] 3.1% | [6] 3.5%

Cc1ccc(NC(=O)OCCN(C)C)cc1Cl
inactive: [1] -6.75% | [2] -25.8% | [3] 16.4% | [4] 11.1% | [5] 8.2% | [6] -4.6%

NC(N)=N/N=C/C(=N\N=C(N)N)C(O)CO (stereo unspecified)
inactive: [1] 28.9% | [2] -4.45% | [3] 1.85% | [4] 2.4% | [5] 4.85% | [6] -9.1%

CC(C)(O)C#Cc1ccccc1
inactive: [1] -0.85% | [2] -8.2% | [3] -0.95% | [4] -24.8% | [5] -9.5% | [6] 11.1%

COC(=N)/C(C#N)=N/C1OCC(O)C(O)C1O (stereo unspecified)
inactive: [1] 5.65% | [2] -21.1% | [3] 2.15% | [4] -31.6% | [5] 0.35% | [6] 0.45%

COC(=O)C(CC(=O)[C@H]1CC[C@H]2[C@@H]3CC=C4C[C@@H](OC(C)=O)CC[C@]4(C)[C@H]3CC[C@]12C)OC(C)=O (stereo partly specified)
inactive: [1] 18.7% | [2] -6.2% | [3] 26.7% | [4] 28.9% | [5] -1.75% | [6] 8.7%

CC1(C)C(=O)N(c2ccccc2)C1c1ccccc1 (stereo unspecified)
inactive: [1] -6.2% | [2] -5.4% | [3] -1.5% | [4] -40.5% | [5] 12.1% | [6] -5.7%

COc1cc(CNc2nc3ccccc3nc2C(=O)O)cc(OC)c1OC
inactive: [1] 10.3% | [2] 3.05% | [3] -8.75% | [4] 5.1% | [5] -2.15% | [6] -0.4%

CC12CCC3C(CCC4CC(O)(C(=O)O)CC43C)C1CCC2O (stereo unspecified)
inactive: [1] -16.9% | [2] -3.05% | [3] -19.9% | [4] 5.15% | [5] -7.55% | [6] -19.3%

O=C1CCC(O)=C1O
inactive: [1] -7.75% | [2] -11.4% | [3] 2.3% | [4] 26.5% | [5] -2.35% | [6] -0.25%

CC(=O)SC1CS(=O)(=O)CC1SC(C)=O (stereo unspecified)
inactive: [1] 60.8% | [2] 52.9% | [3] 59% | [4] 40.2% | [5] 44.5% | [6] 63.5%

Cc1ccc(N=C=Nc2ccc(C)cc2)cc1
inactive: [1] 2.65% | [2] 2.65% | [3] -3.05% | [4] -9.75% | [5] 2.85% | [6] -1.5%

C=CCNC(=S)/N=C/c1c(C(=O)OCC)[nH]n(-c2ccccc2)c1=O
inactive: [1] -27.8% | [2] -19.5% | [3] -44.8% | [4] -32.8% | [5] -26% | [6] -54.6%

COc1ccc(/C=C2\N=C(NN)N=C2Cl)cc1
inactive: [1] -8.2% | [2] -30.9% | [3] 4.55% | [4] 23.4% | [5] -0.35% | [6] -13.3%

O=C1C(=O)c2ccc3c(c2-c2cc4c(cc21)OCO4)OCO3
inactive: [1] -5.55% | [2] -17.1% | [3] -14.9% | [4] -5.55% | [5] -27.5% | [6] 18%

CCN(CC)CCC1(C(N)=O)Cc2ccccc2N(CC)c2ccccc21 (stereo unspecified)
inactive: [1] 13.6% | [2] 10.6% | [3] 8.7% | [4] -2.6% | [5] 6.4% | [6] 1.85%

Cc1cc2c(cc1C)[n+](=O)c(C(=O)CC(=O)C(=O)Nc1ccccc1C)c(C)n2[O-]
inactive: [1] 37% | [2] 46.5% | [3] 3.8% | [4] 30.4% | [5] 47.3% | [6] 9.3%

S=C1Nc2ccccc2C2CC=NN12 (stereo unspecified)
inactive: [1] -1.75% | [2] -4.15% | [3] 10.6% | [4] -30% | [5] -44.6% | [6] 29.4%

Nc1ncnc(N2CCOCC2)n1
inactive: [1] -28.8% | [2] -41.3% | [3] -8.15% | [4] 0.95% | [5] -14.9% | [6] -8.3%

NC(N)=NC(Cc1ccccc1)C(=O)O (stereo unspecified)
inactive: [1] -8.15% | [2] -10% | [3] 1.3% | [4] -26.6% | [5] -12.4% | [6] 0%

NC(=O)c1ccc(=S)[nH]c1
inactive: [1] -8% | [2] -12.7% | [3] -7.55% | [4] -27.1% | [5] -6.1% | [6] 14.7%

CCCCCCCC/C=C\CCCCCCC(F)C(=O)O (stereo unspecified)
inactive: [1] 25.4% | [2] 4.55% | [3] 16.2% | [4] 6.1% | [5] -11.8% | [6] -43%

O=S(O)CCCCCSSCCCCSSCCCCCS(=O)O
inactive: [1] 7.6% | [2] -0.15% | [3] 11.5% | [4] 10.3% | [5] 12.8% | [6] 27.4%

Cc1[nH]c2ccccc2c1C1=CC(=O)N(c2ccccc2)C1=O
inactive: [1] -24.1% | [2] -23.6% | [3] 9.3% | [4] 21.4% | [5] -4.7% | [6] -7.9%

CCCCCCC(=O)C/C(CCC(=O)N(Cc1ccccc1)Cc1ccccc1)=N\NC(N)=O
inactive: [1] -6.65% | [2] 2.75% | [3] -14.8% | [4] 3.75% | [5] -6.65% | [6] -20.8%
